This is an account of results in PubChem BioAssay (NCI).

Compounds without any hit were thinned out: in the full panel of roughly 83,000, 20% have a hit.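 Method: cells in 96-well plates; compound added at one concentration; 48 h incubation; percent growth measured; values under 10 scored active.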 A number with no mark means an inactive call. The source made the active and inactive calls.

The subject of the first experiment is NCI-H322M lung. Briefly: NCI-60 one-dose screen, 48 h (100 = growth as untreated, 0 = no growth, -100 = all killed). The following applies: 10 µM unless noted.
`O=C(CSc1nc2sc3c(c2c(=O)n1-c1ccccc1)CCCCC3)N/N=C/c1cccc([N+](=O)[O-])c1`: the growth is 79%.

Take `O=C(Nc1cccc(Cl)c1)Nc1cccc(Cn2c(=O)[nH]c3ccc(Oc4ncccn4)cc3c2=O)c1`: the growth was 66.1%.

Take `CCOC(=O)Cc1cnc(N/N=C(\C)c2cc3ccccc3o2)s1`: the growth is 93.6%.

For the molecule `COC1/C=C/OC2(C)Oc3c(C)c(O)c4c(O)c(c(/C=N/Nc5ccc([N+](=O)[O-])cc5[N+](=O)[O-])c(O)c4c3C2=O)NC(=O)C(C)=C/C=C/C(C)C(O)C(C)C(O)C(C)C(OC(C)=O)C1C` (stereo unspecified), the growth was 93.9%.

As for `COC(=O)CC[C@@H]1O[C@@H](c2cccc(C(F)(F)F)c2)[C@@H](O)[C@H]1O`, the growth is 103%.

Turning to `COc1ccc(/C=N/NC(=O)c2ccc(-n3cc(-c4ccccc4)nn3)cc2)cc1OC`, the growth is 105%.

Take `COC(=O)c1c2c(c(C)[n+]([O-])c1C)C(=O)C(NCc1cccc(OC)c1)=CC2=O`: the growth is 22.6%.

For the molecule `Nc1n[nH]c2cccc(C#Cc3cccc(C(=O)Nc4cc(C(F)(F)F)cc(C(F)(F)F)c4)c3)c12`, the growth was 96.7%.

For the molecule `OB1OCc2cc(/C=C/c3cccc(C(F)(F)F)c3)ccc21`, the growth was 20.7%.

With `CNC(=O)c1[nH]cc(-c2ccc(OC)cc2)c1-c1cc(OC)c2c(c1OC)OCO2`, the growth is 96.2%.

As for `COc1ccc(-c2cc(-c3ccc(Cl)cc3)c(C#N)c(=O)n2Cc2ccc(C(=O)Nc3ccccc3N)cc2)cc1`, the growth was 89.3%.

For the molecule `CC1CCc2c(C(=O)Nc3ncc(Cc4cccc([N+](=O)[O-])c4)s3)csc2C1` (stereo unspecified), the growth was 33.1%.

Take `N#Cc1nc(-c2ccc(Cl)cc2)oc1S(=O)(=O)N1CCN(c2ccc(F)cc2)CC1`: the growth was 94%.

As for `COc1c(B(O)O)cccc1-c1nc2c(F)cc3[nH]ncc3c2c2c1CCCC2`, the growth is 7.84% (active).

As to `O=S(=O)(NCCNc1nccc(-c2c(-c3ccc(F)c(O)c3)nc3sccn23)n1)c1ccc(O)cc1`, the growth is 70.8%.

Take `CCOC(=O)C(=O)C(C(=O)OCC)c1ccccc1` (stereo unspecified): the growth is 110%.

With `COc1ccc(C(=O)/C=C/c2c(C(F)(F)F)nc3ccccn23)cc1OC`, the growth is 24%.

For `CC(=O)O[C@H]1CC2CCC3C(CC[C@@]4(C)C3C[C@H]([N+]3(C)CCCCC3)[C@@H]4OC(C)=O)[C@@]2(C)C[C@@H]1N1CCCCC1` (stereo partly specified), the growth is 110%.

With `O=C1c2ccc3c4c5ccc(c24)C(=O)N1CCCOCCCCOCCCNCc1ccc(cc1)CNCCCOCCCCOCCCN(C3=O)C5=O`, the growth is 0.552% (active).

As to `CC(O)(c1ccccc1)C(c1ccccc1)C1CCCCN1` (stereo unspecified), the growth was 88.5%.

Take `CCCC/C=C/[C@@H]1C[C@H]1CCO`: the growth was 92.1%.

With `COc1ccc(OC)c(Nc2nnc(-c3ccc(O)c(OC)c3)o2)c1`, the growth is 86.9%.

As for `N#CC1=C(N)Oc2c(ccc3ccccc23)C1c1ccccc1` (stereo unspecified), the growth is 55.6%.

As for `OCCn1cc(-c2nc(-c3c[nH]c4ncccc34)cs2)c2ccccc21`, the growth is 74.8%.

Turning to `Cn1cc(-c2csc(-c3cn(C(=O)OC(C)(C)C)c4ccc(Br)cc34)n2)c2ccnc(Cl)c21`, the growth is 85.3%.

For `O=S(=O)(c1ccccc1)n1cc2c(c1)-c1nc(Nc3ncccn3)sc1CC2`, the growth is 63.6%.

Another experiment concerns HOP-62 NSCLC. The experiment is described as above. Conditions: 10 µM unless noted.
`CCOc1ccc(NC(=O)CSc2oc(-c3ccccc3)nc2S(=O)(=O)c2ccc(C)cc2)cc1`: the growth was 53.9%.

On to `O=C(/C=C/c1cccc(Cl)c1)c1ccc(Nc2nc(Nc3ccc(F)cc3)nc(Nc3ccc(Cl)cc3)n2)cc1`, for which the growth was 91.9%.

For `Cn1c(I)c(C#CCO[Si](C)(C)C(C)(C)C)c(=O)[nH]c1=O`, the growth is 96.9%.

Take `CC(=O)Oc1ccc(C)cc1C`: the growth was 105%.

Take `COc1cc(C2CC(c3ccc(Nc4nc(Nc5ccc(Cl)cc5)nc(Nc5ccc(Cl)cc5)n4)cc3)=NN2C(C)=O)cc(OC)c1OC` (stereo unspecified): the growth is 105%.

Take `c1cnc2c(-c3nc4ccc5[nH]ncc5c4c4c3CCCC4)c[nH]c2c1`: the growth is 15%.

On to `COc1ccc(/C=C/C(=O)c2cc3c(N)c(C(=O)Nc4cccc5ccccc45)sc3nc2C)cc1`, for which the growth is 74.5%.

For the molecule `O=C1/C(=C/c2ccc([N+](=O)[O-])cc2)COc2ccc(O)cc21`, the growth was 104%.

For `CCOCCNC1=C(Cl)C(=O)c2ccccc2C1=O`, the growth was 110%.

`CCN(CC)c1ccc(\C=N/N=C(N)/C(N)=N\N=C/c2ccc(N(CC)CC)cc2)cc1`: the growth was 93.1%.

As to `CSc1nc2ccccc2cc1/C=C1/C=C(c2ccccc2)NC1=O`, the growth is 79.1%.

`Cn1cc(-c2ccc3nc(-c4ccc(CC(=O)ONc5cc(C(C)(C)C)on5)cc4)cnc3c2)cn1`: the growth is 37.1%.

Take `Nc1ncnc2c1C(c1ccccc1)c1ccc3ccccc3c1O2` (stereo unspecified): the growth is 68.5%.

Regarding `N#Cc1nc(-c2ccc(F)cc2)oc1S(=O)(=O)N1CCOCC1`, the growth is 101%.

Regarding `O=C(CSc1nc2sc3c(c2c(=O)n1-c1ccccc1)CCCCC3)N/N=C/c1cccc([N+](=O)[O-])c1`, the growth was 53%.

For `O=C(Nc1cccc(Cl)c1)Nc1cccc(Cn2c(=O)[nH]c3ccc(Oc4ncccn4)cc3c2=O)c1`, the growth was 64.8%.

For the molecule `CCOC(=O)Cc1cnc(N/N=C(\C)c2cc3ccccc3o2)s1`, the growth is 68%.

For `COC1/C=C/OC2(C)Oc3c(C)c(O)c4c(O)c(c(/C=N/Nc5ccc([N+](=O)[O-])cc5[N+](=O)[O-])c(O)c4c3C2=O)NC(=O)C(C)=C/C=C/C(C)C(O)C(C)C(O)C(C)C(OC(C)=O)C1C` (stereo unspecified), the growth is 42.2%.

As to `COC(=O)CC[C@@H]1O[C@@H](c2cccc(C(F)(F)F)c2)[C@@H](O)[C@H]1O`, the growth is 103%.

For `COc1ccc(/C=N/NC(=O)c2ccc(-n3cc(-c4ccccc4)nn3)cc2)cc1OC`, the growth is 101%.

Take `COC(=O)c1c2c(c(C)[n+]([O-])c1C)C(=O)C(NCc1cccc(OC)c1)=CC2=O`: the growth was 53.2%.

With `Nc1n[nH]c2cccc(C#Cc3cccc(C(=O)Nc4cc(C(F)(F)F)cc(C(F)(F)F)c4)c3)c12`, the growth is 93.8%.

For the molecule `OB1OCc2cc(/C=C/c3cccc(C(F)(F)F)c3)ccc21`, the growth is -17.7% (active).

As to `CNC(=O)c1[nH]cc(-c2ccc(OC)cc2)c1-c1cc(OC)c2c(c1OC)OCO2`, the growth is 85.3%.

For `COc1ccc(-c2cc(-c3ccc(Cl)cc3)c(C#N)c(=O)n2Cc2ccc(C(=O)Nc3ccccc3N)cc2)cc1`, the growth was 71.6%.

For the molecule `CC1CCc2c(C(=O)Nc3ncc(Cc4cccc([N+](=O)[O-])c4)s3)csc2C1` (stereo unspecified), the growth was 26.8%.

For the molecule `N#Cc1nc(-c2ccc(Cl)cc2)oc1S(=O)(=O)N1CCN(c2ccc(F)cc2)CC1`, the growth was 96.4%.

Regarding `COc1c(B(O)O)cccc1-c1nc2c(F)cc3[nH]ncc3c2c2c1CCCC2`, the growth was 9.83% (active).

As to `O=S(=O)(NCCNc1nccc(-c2c(-c3ccc(F)c(O)c3)nc3sccn23)n1)c1ccc(O)cc1`, the growth was 78.7%.

As to `CCOC(=O)C(=O)C(C(=O)OCC)c1ccccc1` (stereo unspecified), the growth was 107%.

As for `COc1ccc(C(=O)/C=C/c2c(C(F)(F)F)nc3ccccn23)cc1OC`, the growth is 11.1%.

On to `CC(=O)O[C@H]1CC2CCC3C(CC[C@@]4(C)C3C[C@H]([N+]3(C)CCCCC3)[C@@H]4OC(C)=O)[C@@]2(C)C[C@@H]1N1CCCCC1` (stereo partly specified), for which the growth was 114%.

For `O=C1c2ccc3c4c5ccc(c24)C(=O)N1CCCOCCCCOCCCNCc1ccc(cc1)CNCCCOCCCCOCCCN(C3=O)C5=O`, the growth is 33.6%.

`CC(O)(c1ccccc1)C(c1ccccc1)C1CCCCN1` (stereo unspecified): the growth is 99.3%.

As to `CCCC/C=C/[C@@H]1C[C@H]1CCO`, the growth is 90.5%.

Regarding `COc1ccc(OC)c(Nc2nnc(-c3ccc(O)c(OC)c3)o2)c1`, the growth is 77.6%.

Turning to `N#CC1=C(N)Oc2c(ccc3ccccc23)C1c1ccccc1` (stereo unspecified), the growth was 12.8%.

Consider `OCCn1cc(-c2nc(-c3c[nH]c4ncccc34)cs2)c2ccccc21`, for which the growth was 74.7%.

As to `Cn1cc(-c2csc(-c3cn(C(=O)OC(C)(C)C)c4ccc(Br)cc34)n2)c2ccnc(Cl)c21`, the growth is 68.5%.

For the molecule `O=S(=O)(c1ccccc1)n1cc2c(c1)-c1nc(Nc3ncccn3)sc1CC2`, the growth was 22.1%.
